Screening data as filed in PubChem BioAssay.
TGFb inhibitor – blocks TGF-b signaling. HepG2 CAGA-GFP TGF-b/SMAD3 reporter, GFP fluorescence, 18 h; TGF-beta stimulated, 500 pg/mL final. Potency, µM (highest dose often 46.1 µM), for inactives: at the top dose activity, negative = inhibition, hits mostly inhibitors. 1.2% of 410,000 active; also: % is scaled to controls: 0 for no effect and ±100 for the full control effect; nearly all actives have a fitted effect of over 65% in size
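Inhibition was scored as loss of TGF-beta-induced (500 pg/mL final, 18 hours, 37 degrees C) GFP in HEPG2 cells carrying a CAGA-GFP reporter, in DMEM with 1% FBS. Well GFP was summed per cell; Activity was normalised to unstimulated and stimulated DMSO wells, then concentration-response fitting.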
Nrf2 inh – blocks Nrf2 signaling; A549 ARE-Fluc reporter, luciferase luminescence, 18-24 h; Potency, µM (doses to about 46 µM), without a hit: at the highest dose activity change, negative = inhibition, actives largely listed as inhibitors; AID 504444; 2.1% of 360,000 active; also: % is scaled to controls: 0 for no effect and ±100 for the full control effect; nearly all actives have a fitted effect of over 60% in size
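Two sequential reads on A549 ARE_Fluc cells exposed to compound for 18-24 h: a CellTiter-Fluor fluorescence read for viability, then a luciferase luminescence read for Nrf2/ARE activity.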
A549 tox – counter-screen for Nrf2 inhibitors: cytotoxicity in A549 cells | 0.16% of 390,000 active | A549 ARE-Fluc cells, CellTiter-Fluor viability, 18-24 h | Potency, µM (titrated, usually from 46 µM), for the others: top-dose activity change, negative = cytotoxicity, actives largely listed as inhibitors; also: % is scaled to controls: 0 for no effect and ±100 for the full control effect
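A549 ARE_Fluc cells in 5% FBS OPTI-MEM were exposed to compounds in concentration-response for 18-24 h at 37 deg C. Viability was read by CellTiter-Fluor fluorescence (Ex 405/Em 525) after 30 min, before the luciferase read.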
HepG2 tox – kills HepG2 cells in TGF-b inhibitor counter-screen; HepG2 CAGA-GFP viability, ATP luminescence, 18 h; Potency, µM (series often up to 46.1 µM), for inactives: top-dose activity change, negative = cytotoxicity, usual class: cytotoxic; 0.76% of 410,000 active
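HepG2 CAGA-GFP cells (1000/well, DMEM with 1% FBS) received compound, then TGF-beta at 500 pg/mL final, and were incubated 18 hours at 37 degrees C. Viability was read by CellTiter-Glo luminescence. Media-only wells were set as complete cell-killing and DMSO as no toxicity.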
Nrf2 ARE act – activators of Nrf2 (ARE) signaling; AREc32 ARE-luciferase reporter (MCF7-derived line), luminescence, 24 h; Potency, µM (top dose mostly 46.1 µM), for the others: at the top dose activation, hits mostly activators; 0.31% of 410,000 active; AID 624171; also: % of control where 0% means no effect; nearly all actives have a fitted effect of over 65% in size
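For detection, Steady-Glo was added and plates sat 30 min at RT; before that, AREc32_Fluc cells grown overnight in OPTI-MEM/5% FBS had been treated with 23 nL compound for 24 hr at 37 deg C.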
Starred values were filed as active, the others as inactive; ? = inconclusive; . = no result shown; ! = repeats disagree. Shown are actives, neighbours in structure and some others; about 3.6% of the full set was active somewhere. Calls follow the shape of the dose curve; as a rule, active = well fitted curve in the direction sought with a large enough effect; inconclusive = small, poorly fitted or top-dose-only effect, or another doubt; inactive = no such curve, though single readings can be large; an effect the other way counts as inactive or inconclusive. Potency is read from the fitted curve at half-maximal effect.

SMILES	TGFb inhibitor	Nrf2 inh	A549 tox	HepG2 tox	Nrf2 ARE act
O=C(CSC1c2ccccc2-c2ccccc21)N/N=C/c1ccccc1O	?	5.2µM*	21µM*	-32%	4%
CCC(C)N=Cc1c(O)n(-c2ccccc2)c(=O)[nH]c1=O (stereo not given)	0%	1%	7%	-15%	-1%
COC(=O)C1=C(c2ccccc2OCc2ccccc2)C[C@@H]2CC[C@H]1N2C(=O)NCc1ccc(Br)cc1	-17%	21µM*	-17%	28%	-1%
Clc1ccc(C(Cn2ccnc2)OCc2csc3c(Cl)cccc23)c(Cl)c1 (stereo not given)	?	?	?	-99%	4%
C=CCn1c(O)c(C(C)=Nc2cccc(C(=O)O)c2)c(=O)[nH]c1=O	-3%	3%	-12%	2%	0%
COC(=O)C[C@]1(C(=O)OC)CN(C#N)N(c2ccc(Cl)cc2)C12c1ccccc1-c1ccccc12	4µM*	?	?	-106%	-2%
CCCC1=Nc2cc(C(=O)NCCc3ccc(OC)cc3OC)ccc2Sc2ccccc21	?	18µM*	7%	-6%	0%
O=C(Nc1ccc(OC(F)(F)F)cc1)Oc1ccccc1N1CCOCC1	?	-20%	-3%	-65%	0%
CC(C)c1ccc(OCC(=O)N2CCN(CCc3ccncc3)CC2)cc1	6%	2%	16%	-6%	1%
Cc1c2ccncc2c(C)c2c1[nH]c1ccccc12	?	7.3µM*	?	13µM*	5%
c1ccc(-c2cc(-c3ccccc3)[n+](-c3ccccc3)c(-c3ccccc3)c2)cc1	13µM*	?	?	-23%	-3%
CCCCn1c(=O)c(C(=O)Nc2ccccc2F)c(O)c2ccccc21	12%	16%	-1%	-1%	3%
COc1cc(C(=O)NN=Cc2ccc(N(CCCl)CCCl)cc2)cc(OC)c1OC	-4%	-2%	-6%	8%	3%
COc1ccc(C(=O)Nc2sc3c(c2C(=O)O)CC(C)(C)OC3)cc1	-17%	8.2µM*	-20%	3%	0%
O=C1/C(=C/c2ccccc2)C[C@@]2(O)[C@H]3Cc4ccc(O)c5c4[C@@]2(CCN3CC2CC2)C1O5 (stereo not given in full)	5.6µM*	12µM*	?	10µM*	-4%
O=C(Nc1ccccc1)N(Cc1ccc2c(c1)OCO2)C1CCN(Cc2ccccc2)CC1	?	0%	-14%	-34%	8%
O=C(c1ccc2c(c1)OCO2)N1CCC2(CC1)OCCO2	5%	11%	16%	-4%	0%
CCOc1ccc(S(=O)(=O)NCCc2sc3nc(-c4ccc(C)cc4)nn3c2C)cc1	14µM*	.	-6%	0%	0%
Cc1cccc(-n2c(/C=C/c3ccccc3O)nc3ccccc3c2=O)c1	11µM*	10%	1%	-22%	-4%
CN1CCc2c([nH]c3ccccc23)C1	-3%	-6%	6%	-6%	-1%
COc1ccc(CC2c3cc(OC)c(OC)cc3CCN2C)cc1OC (stereo not given)	20%	-5%	-11%	-3%	0%
Cc1cccc(-n2c(/C=C/c3cccc4ccccc34)nc3ccccc3c2=O)c1	?	.	-13%	-34%	-2%
C[N+](C)(C)CC(=O)Nc1ccc(Cl)cc1C(=O)c1ccccc1	6%	14%	0%	0%	2%
CCOc1ccc(S(=O)(=O)N(CC(=O)NCc2ccccc2OC)c2ccccc2)cc1	-15%	16µM*	-28%	-23%	0%
O=C1NC(=O)C(C(CC(=O)c2ccccc2)c2ccccc2)C(=O)N1 (stereo not given)	-15%	2%	1%	-2%	0%
SMILES	TGFb inhibitor	Nrf2 inh	A549 tox	HepG2 tox	Nrf2 ARE act
COc1cc(C(C)=O)ccc1OC(=O)N(C)c1ccccc1	-33%	3%	6%	-33%	1%
CC(=O)c1cn(Cc2ccc(C#N)cc2)c2ccccc12	-26%	-18%	20%	-23%	0%
O=C(CCC1CCCC1)c1c(O)c2ccccc2oc1=O	-10%	21µM*	?	-32%	6%
Cc1ccnc(-n2c(-c3ccco3)nc3ccccc3c2=O)c1	-10%	5%	-8%	-4%	-1%
C[C@H]1[C@H](OC(=O)CCC(=O)NCc2ccc(C(=O)O)cc2)O[C@@H]2O[C@@]3(C)CC[C@H]4[C@H](C)CC[C@@H]1C24OO3	-15%	21µM*	21µM*	-24%	11%
CN1C2CCC1/C(=C/c1ccccn1)C(=O)/C2=C\c1ccccn1	2.8µM*	5.8µM*	7.3µM*	10µM*	-3%
CCOC(=O)N1CCN(C(=O)c2ccc3c(=O)n(CCC4=CCCCC4)c(=S)[nH]c3c2)CC1	-13%	?	-12%	-9%	-1%
COc1ccc2c(c1)/C(=C/c1cnc[nH]1)C(=O)N2	?	18µM*	?	-3%	-2%
CN(CC(=O)NC1CCCC1)S(=O)(=O)c1cccc(Cl)c1	?	-7%	3%	1%	-1%
COC(=O)[C@@]12CCCCN1[C@H](c1ccc(-c3ccc(Cl)c(Cl)c3)c(OC)c1)[C@@H]1C(=O)N(C)C(=O)[C@@H]12	4%	21µM*	-14%	-7%	-1%
CCc1ccc(NP(=O)(Oc2ccccc2F)Oc2ccccc2F)cc1	18µM*	2%	-12%	-104%	3%
COc1ccccc1N1C(=O)CC(=O)NC1=O	19%	-10%	0%	5%	-1%
Cc1ccc(OP(=O)(O)Oc2ccc(C)cc2)cc1	-26%	-9%	1%	5%	-1%
CC(=O)N1c2ccc(S(=O)(=O)NCC3CCC(C(=O)Nc4cc(C)cc(C)c4)CC3)cc2CC1C (stereo not given)	-23%	21µM*	-2%	-22%	4%
COC(=O)C1=C(c2ccc(F)cc2OCc2ccccc2)C[C@@H]2CC[C@H]1N2C(=O)NCc1ccc2c(c1)OCO2	5%	18µM*	-17%	-8%	0%
Nc1ccc2ccc3cccc[n+]3c2c1	73%	13µM*	?	8%	4%
COC(=O)C1=C(C(=O)OC)C2OC1c1cc3ccccc3cc12	?	21µM*	-15%	-77%	-3%
O=C(NCCCn1ccnc1)C(Cl)(Cl)Cl	0%	0%	-10%	7%	1%
CP(=O)(O)CCCN	4%	-5%	7%	-2%	-1%
O=C(C(=O)N1CCOCC1)c1cn(CCCOc2ccccc2)c2ccccc12	3%	8%	0%	-12%	0%
